# Compound activity from PubChem.
# aSyn 5UTR act – Activators via SNCA 5'UTR binding, MLPCN. alpha-synuclein 5'UTR reporter, activators screen. activity score, % (tested at 7.5 µM), hits read low. actives 7.1% (n = 300,000). AID 1814; in the data active means activity score below about -60%
# The depositor's hits bear a star. These entries were drawn from the full list.
SMILES,aSyn 5UTR act
CCCc1cc(=O)n2[nH]c(-c3cccc(Br)c3)cc2n1,-181*
O=C(NCc1cccs1)c1ccc(N2CCCC2=O)cc1,-106*
COc1ccc(C)cc1NC(=O)C1COc2ccccc2O1 (stereo not given),-67*
COc1ccc(NS(=O)(=O)c2cccc(C(=O)N/N=C/c3cn(-c4ccccc4)nc3-c3ccc(OC)cc3)c2)cc1,-85*
Nc1nc(CSCc2ccccc2)nc(N2CCOCC2)n1,-67*
O=C(Nc1ccc2ccccc2c1)c1cc(F)c(F)cc1Cl,-140*
Cc1ccc(C)c(NC(=O)c2cc(-c3cc(C)c(C)cc3O)n[nH]2)c1,-233*
O=C(Nc1ccc(N2CCOCC2)cc1)c1cc2ccccc2o1,-110*
O=c1c2c3c(sc2nc2sc(CN4CCCCC4)cn12)CCCC3,-87*
Cc1cc(NC(=O)c2noc3c2CCc2ccccc2-3)no1,-77*
N#C/C(=C\c1c(Cl)cccc1Cl)c1nc2ccccc2[nH]1,-64*
CN1CCCN(C(=O)/C=C/c2ccc(Cl)cc2Cl)CC1,-62*
CCn1cc(Br)c(C(=O)Nc2cccc(Cl)c2)n1,-93*
Cc1ccc(S(=O)(=O)N(C)CC(=O)N/N=C/c2ccc(C)o2)cc1,46
Cc1ccnc(NC(=O)Nc2ccc3c(c2)N(C)C(=O)CS3)c1,-97*
Clc1cccc(/C=N/Nc2nnc(Cl)c3ccccc23)c1,-197*
O=C(CSc1ccc(-c2ccccn2)nn1)c1ccccc1,-97*
CCn1ccc(C(=O)Nc2ccc(Cl)cn2)n1,-137*
CCC(C)c1ccc(N(C(=O)c2ccco2)C(C(=O)NC2CCCC2)c2cccnc2)cc1 (stereo not given),-115*
Fc1ccc(-c2nnc(CSc3nnc4ccccn34)o2)cc1,-116*
CCN(CC)c1ccc(C2Nc3cccc4cccc(c34)N2)cc1,-171*
O=[N+]([O-])c1ccc(Cl)cc1Sc1nc2ccccc2o1,69
COc1ccc(-c2nc3ccc([N+](=O)[O-])cc3o2)cc1,-192*
COc1cccc(OCc2cc(C(=O)N(C)Cc3nccn3C)no2)c1,-142*
Cc1ccc2nc(NC(=S)NC(=O)c3ccc(OC(C)C)cc3)sc2c1,-107*
SMILES,aSyn 5UTR act
CC1CC(C)CN(Cc2nc(N)nc(Nc3ccc4ccccc4c3)n2)C1 (stereo not given),-115*
Cc1ccc(C(=O)/C=C/c2ccc3ncccc3c2)cc1,-68*
O=C(NCCc1ccccc1)c1cccc([N+](=O)[O-])c1,-77*
CSc1ccccc1NC(=O)CSCc1ccc(C)cc1,-113*
CCn1c(C)nc2cc(-c3nc4n(n3)Cc3ccccc3-4)ccc21,87
CCc1nnc(NC(=O)Nc2ccc(Cl)cc2)s1,-66*
COc1cccc(/C=N/NC(=O)c2cc(-c3cccn3C)n[nH]2)c1O,95
COc1ccccc1C(=O)NC(=S)Nc1ccc(N2CCCC2)cc1,-83*
O=C(NCCc1c[nH]c2ccccc12)c1ccc(Cl)cc1,-221*
CSc1ccccc1NC(=O)c1cc(-c2ccc3c(c2)OCO3)on1,-128*
O=C(NCCc1ccc(F)cc1)c1cccs1,-139*
CCc1ccc2nc(NC(=O)c3ccc(N4C(=O)CCC4=O)cc3)sc2c1,-73*
Cc1ccc(-n2[nH]c(=O)c(-c3ccccn3)c2C)cc1,97
O=C(N/N=C/c1cccc(OC(=O)c2ccco2)c1)c1ccc(F)cc1,-104*
COc1ccccc1/C=C/C(=O)NC(=S)NC(C)C,-93*
Cc1ccc2nc(-c3cccnc3)oc2c1,-80*
CSc1ccc(N=Nc2c(C)[nH]n(C)c2=O)cc1,-62*
CN(C)c1ccc(/C=N\NC(=O)c2csnn2)cc1,-146*
Nc1ccc(CCc2nc3ccccc3o2)cc1,-126*
Cc1ccc(N=Cc2cc(C)n(C3CCCC3)c2C)cc1,-155*
Cc1ccnc(NC(=O)Nc2ccc(F)cc2)c1,-86*
COc1ccc(NC(=O)c2ccc3ccccc3c2OC)cc1,-215*
CCCOC(=O)/C(=C\C=C\c1ccco1)NC(=O)c1ccccc1,-86*
COC(=O)c1c(-c2ccc(F)cc2)csc1NC(=O)c1ccco1,-129*
CC(=O)Nc1ccc2nc(-c3ccco3)[nH]c2c1,-73*
SMILES,aSyn 5UTR act
COc1ccc2[nH]c(=O)c(CN(Cc3cccs3)S(=O)(=O)c3cccc4nsnc34)cc2c1,76
C/C(=N/NC(=O)c1ccoc1C)c1cccc(NC(=O)C(F)(F)F)c1,-128*
C=CCSc1nnc2nc3[nH]c4c(C)cccc4c3nn12,-75*
CSC1=NC(C)(C)C=C(/C=C/c2ccc(Cl)cc2)N1,-96*
Cc1ccc(/C=N/NC(=O)c2c(C)nc3ccc(Br)cn23)cc1,80
Cc1ccc(Nc2nc(CSc3n[nH]c(N)n3)cs2)cc1,-108*
CC(C)(C)NC(=O)C(=O)N/N=C/c1cccs1,-120*
CCCOc1ccc(-c2nc(-c3ccc(N)cc3)cs2)cc1,-123*
O=C(/C=C/c1ccco1)NC(=S)Nc1ccccc1O,-121*
CCCOc1ccc(NC(=O)C2CC(=O)N/C(=N/N=C(C)/C=C/c3ccc(N(C)C)cc3)S2)cc1 (stereo not given),-79*
COC(=O)/C=C/c1cnc2ccccc2c1,-92*
COc1cccc(/C=N/N=C(\N)c2nonc2N)c1O,-105*
CC(=O)c1ccc(NC(=O)c2ccn(C(=O)OCC(C)C)n2)cc1,-86*
O=C(Nc1ccc2ccccc2n1)c1ccccc1,-74*
O=C(NCc1ccccc1)c1cc(-c2cccs2)on1,-95*
O=C(O)c1ccc(N/N=C/c2ccc(-c3ccc(Cl)cc3Cl)o2)cc1,-62*
COc1ccccc1-c1ccc(NC2CCCCC2)nn1,-140*
CCCNC(=O)CCn1nc(-c2ccc(Cl)cc2)c2ccccc2c1=O,82
COc1ccc(C2(C)NC(=O)N(CC(=O)Nc3ccc(-c4nc5ccc(C)cc5s4)cc3)C2=O)cc1 (stereo not given),-191*
COc1ccccc1C(=O)N1CCN(CCNC(=O)C(=O)Nc2ccc(Br)c(C)c2)CC1,-89*
COc1ccc(NC(=O)c2ccc3snnc3c2)cc1,-107*
CCOC(=S)NC(=O)c1sc2ccccc2c1Cl,-84*
Cc1ccccc1C(=O)O/N=C/c1c(N2CCOCC2)n(C)c2ccccc12,87
Cc1ccsc1/C=C1\CCC(C2CCCC2)C1=O (stereo not given),-163*
N#C/C(=C(/O)c1cccs1)c1nc2ccccc2[nH]1,-102*
SMILES,aSyn 5UTR act
Cn1cc(C(=O)N/N=C/c2c(O)ccc3ccccc23)ccc1=O,96
Cc1ccc2nc(N3C(=O)C(O)=C(C(=O)c4ccco4)C3c3cccs3)sc2c1 (stereo not given),-187*
Cc1cc(=O)oc2cc(Nc3ccccc3)ccc12,-90*
COc1ccc(/C=C/c2nc3ccccc3n2Cc2ccccc2OC)cc1,-153*
COc1cccc(C2=CC(c3cccc(OC)c3OC)n3nnnc3N2)c1 (stereo not given),-295*
CSc1ccc(COC(=O)c2cc([N+](=O)[O-])ccc2N2CCOCC2)cc1,67
CCOC(=O)c1ccc2ncc(-c3ccccc3)nc2c1,-160*
O=C(Nc1ccc(NC(=O)c2ccccc2)nc1)c1ccncc1,-81*
NNC(=O)c1ccc(COc2ccc3ccccc3c2)cc1,-76*
c1ccc(-c2noc(CN3CCOCC3)n2)cc1,-63*
O=[N+]([O-])c1ccccc1/C=N/N1CCN(Cc2ccccc2)CC1,-101*
C/C(=N\Nc1nc(N)cc(Cl)n1)c1ccc(F)cc1,-71*
O=c1c2cccc(Cl)c2nc2n1Cc1ccccc1-2,-154*
Nc1[nH]n(-c2ccccc2)c(=O)c1N=Nc1ccccc1,-138*
Cc1ccc(-n2nc(-c3ccc(N)cc3)cc2N)cc1,-132*
